Source: PubChem BioAssay (several laboratories)
Only some compounds are listed: those with a hit (about 4.3% of all), similar ones and a draw of the others.
MazEF act: activators of E. coli MazEF toxin-antitoxin RNase; activation, % at 20 µM; actives 0.32% (n = 350,000); FAM/BHQ RNA-DNA oligo cleavage fluorescence, 5 h; AID 504720; P0AE70; in the data active = activation above about 50%
BoNT A protease: blocks Botulinum neurotoxin A light chain protease; multiplex microsphere protease substrate cleavage, flow cytometry; actives 0.17% (n = 360,000); inhibition, % at 10 µM; also: plate controls were buffer without enzyme for full effect and enzyme alone for no effect
Autofluor counter: flagged as autofluorescent in microsphere protease counterscreen; compound autofluorescence counterscreen, microsphere flow cytometry; stronger effect = higher value; fluorescence intensity (concentration not given with the values); actives 3.1% (n = 360,000); in the data active = fluorescence intensity above about 16000; inconclusive = no clear call, values can overlap the other calls
Anthrax LF prot: inhibitors of Bacillus anthracis lethal factor protease; P15917; inhibition, % at 10 µM; AID 588501; actives 0.12% (n = 360,000); multiplex microsphere protease cleavage assay, LF; also: plate controls were buffer without enzyme for full effect and enzyme alone for no effect
Target sequence (P15917 whole entry, looked up): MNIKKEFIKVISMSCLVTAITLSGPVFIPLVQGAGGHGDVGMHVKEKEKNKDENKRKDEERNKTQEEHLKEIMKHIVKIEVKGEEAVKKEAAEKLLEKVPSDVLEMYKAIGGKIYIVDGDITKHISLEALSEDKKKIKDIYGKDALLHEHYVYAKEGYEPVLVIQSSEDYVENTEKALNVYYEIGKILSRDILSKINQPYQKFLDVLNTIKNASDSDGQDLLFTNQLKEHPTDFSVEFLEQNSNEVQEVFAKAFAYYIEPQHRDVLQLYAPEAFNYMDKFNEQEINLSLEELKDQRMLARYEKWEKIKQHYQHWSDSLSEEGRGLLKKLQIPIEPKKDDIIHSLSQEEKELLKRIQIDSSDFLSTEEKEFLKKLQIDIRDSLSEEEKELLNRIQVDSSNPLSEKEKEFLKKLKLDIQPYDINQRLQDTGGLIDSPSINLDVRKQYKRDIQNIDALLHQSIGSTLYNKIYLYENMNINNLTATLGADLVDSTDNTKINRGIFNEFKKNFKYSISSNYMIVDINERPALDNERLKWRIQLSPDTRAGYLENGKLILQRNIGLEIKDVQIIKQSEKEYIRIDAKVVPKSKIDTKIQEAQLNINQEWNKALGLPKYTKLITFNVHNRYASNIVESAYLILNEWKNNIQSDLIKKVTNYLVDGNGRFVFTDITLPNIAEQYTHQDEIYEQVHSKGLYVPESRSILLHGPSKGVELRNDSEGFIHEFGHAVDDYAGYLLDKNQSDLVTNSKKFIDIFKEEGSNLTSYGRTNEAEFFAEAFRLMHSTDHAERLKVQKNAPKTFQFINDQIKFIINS
BoNT F protease: blocks Botulinum neurotoxin F light chain protease; Multiplex microsphere protease cleavage assay, flow cytometry; inhibition, % at 10 µM; actives 0.22% (n = 360,000); in the data active = inhibition above about 35%, passing the limit was not always enough; inconclusive = no clear call, values can overlap the other calls; also: plate controls were buffer without enzyme for full effect and enzyme alone for no effect
PfHsp40 yeast: compounds rescuing yeast from Plasmodium falciparum HSP40 toxicity. AID 504582. growth rescue, % at 12.5 µM. actives 0.68% (n = 340,000). S. cerevisiae expressing PfHsp40, growth rescue, ATP luminescence; in the data active = growth rescue above about 28%, passing the limit was not always enough; inconclusive = no clear call, values can overlap the other calls;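 also: yeast W303a lacking pdr1 and pdr3 grown in galactose medium; growth measured after three days at 30 °C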
BoNT-A LC CP1: blocks botulinum neurotoxin A light chain protease; shares compounds with BoNT F protease; multiplex microsphere protease assay, flow cytometry; inhibition, % at 10 µM; actives 3% (n = 720); AID 602139; in the data active = inhibition above about 32%
BoNTF LC inh 1: inhibitors of Botulinum neurotoxin F light chain protease | shares compounds with BoNT F protease | multiplex microsphere protease cleavage assay, flow cytometry | 720 tested, under 10 active | inhibition, % at 10 µM | AID 602140; call rule not given here
Anthrax LF CP1: Bacillus anthracis lethal factor protease inhibition; shares compounds with BoNT F protease; multiplex microsphere protease cleavage assay, LF; inhibition, % at 10 µM; 720 tested, under 10 active; AID 602142; call rule not given here
An asterisk follows results filed as active; ? = inconclusive; nt = no result given. Rule as the data show it, unless noted: active = inhibition above about 30%; inconclusive = no clear call, values can overlap the other calls; inactive = below that.

SMILES	MazEF act	BoNT A protease	Autofluor counter	Anthrax LF prot	BoNT F protease	PfHsp40 yeast	BoNT-A LC CP1	BoNTF LC inh 1	Anthrax LF CP1
Cc1cnc(NC(=O)c2ccc(-c3nc4ccccc4s3)o2)s1	-11	34*	3621	25	0	3	4	-12	2
c1ccc(-c2cn3nc(-c4ccccc4)c(-c4ccccc4)nc3n2)cc1	-86	76*	5284	46*	24	-1	62*	11	28
Cc1cc(C(=O)NCc2ccccc2)no1	1	13	15472	-16	17	1	nt	nt	nt
C=CCn1c(SCC(=O)Nc2nc(C)cs2)nnc1C(CO)NC(=O)c1ccccc1 (stereo unspecified)	-1	2	4560	1	30	-1	-1	2	-3
CC(=O)Nc1ccc(S(=O)(=O)N2CCN(C(=O)N3CCOCC3)CC2)cc1	6	0	5469	0	-7	-2	nt	nt	nt
COc1ccc(O)c(C2=Nc3ccccc3N=C(c3ccccc3)C2)c1	-1	0	4979	0	-4	-1	nt	nt	nt
CC(=O)OCc1c(C)cc(C)c(/C=C(/C#N)C(N)=O)c1C	0	0	3903	-2	2	1	nt	nt	nt
Cc1cc(C)nc(NS(=O)(=O)c2ccc(NC(=O)c3ccc4c(c3)OCCO4)cc2)n1	-13	4	4686	3	36*	-1	0	-6	-4
O=C(NCCC1CCCC1)c1cccs1	9	?	3779	31*	?	1	0	1	-1
O=c1[nH]cnc2c1nnn2C1OC(CO)C(O)C1O (stereo unspecified)	nt	1	5698	4	-1	nt	nt	nt	nt
Cc1ccccc1CNC(=O)C1CCN(c2nnc(N3CCCC3=O)s2)CC1	9	-1	4807	-12	-1	0	nt	nt	nt
COc1ccccc1CN1CCNC(=O)C1CC(=O)NCc1c(C)n[nH]c1C (stereo unspecified)	3	7	4992	3	41*	-1	0	-8	-4
Cc1nc(N2CCN(C(c3ccccc3)c3ccccc3)CC2)[nH]c(=O)c1C	1	3	3825	3	35*	0	-1	0	3
O=C(Nc1ccccc1)C1CCN(c2nccs2)CC1	-2	40*	?	40*	?	-1	2	-9	4
CCCCCn1c(CN2CCN(C(=O)OCC)CC2)nc2c1c(=O)[nH]c(=O)n2C	6	0	11366	-3	-4	0	nt	nt	nt
CCOC(=O)N1CCN(C(=O)c2cc3c(s2)-c2ccc(Cl)cc2S(=O)(=O)C3)CC1	14	0	4378	3	-3	-2	nt	nt	nt
COc1ccc(C(=O)NCc2ccc3c(c2)cc(C)n3C)cc1OC	0	92*	1632	-1	-47	-2	-1	-7	2
Cc1cc(CNC(=O)COC(=O)C2CC3CCCC(C2)C3=O)cc(C)c1O (stereo unspecified)	3	1	3508	0	3	0	nt	nt	nt
C=CCNC(=O)c1ccc2nc(-c3ccccc3)c(-c3ccccc3)nc2c1	5	2	3442	1	-14	0	nt	nt	nt
COc1ccc(NC(=O)C2CC(c3ccc(Cl)cc3)=NO2)cc1 (stereo unspecified)	6	0	3152	45*	-1	0	0	-6	-2
Nc1ccc(-c2c3ccccc3nc3ccccc23)cc1	0	1	3969	-4	?	0	nt	nt	nt
Cc1noc(C)c1CCC(=O)Nc1cc(C(=O)O)ccc1Cl	-5	0	3990	-7	-5	nt	nt	nt	nt
CNc1oc(-c2cccs2)nc1S(=O)(=O)c1ccccc1	7	-1	4337	-7	-3	1	nt	nt	nt
CCCC(=O)Nc1c(-c2ccccc2Cl)c(=O)c2ccccc2n1C	-2	-1	3584	-3	7	-2	nt	nt	nt
NC(c1ccccc1)c1csc(Nc2ccc(C(=O)NCCCO)cn2)n1 (stereo unspecified)	nt	0	3701	-2	-10	nt	nt	nt	nt
SMILES	MazEF act	BoNT A protease	Autofluor counter	Anthrax LF prot	BoNT F protease	PfHsp40 yeast	BoNT-A LC CP1	BoNTF LC inh 1	Anthrax LF CP1
CCOc1ccc2nc3cc(NCc4ccc(OC)cc4)ccc3c(N)c2c1	-89	70*	3686	-14	-164	-1	33*	-58	8
CC(=O)Nc1ccc(NC(=O)C2CCCN(c3ncccn3)C2)cc1 (stereo unspecified)	2	-1	4477	0	1	0	nt	nt	nt
CCNc1nc(NCC)n2c(SCC(=O)Nc3ccc(C)c(C)c3)nnc2n1	0	16	?	1	37*	5	-1	-3	0
Cc1nc(Nc2nc(CSc3nc4ccccc4[nH]3)cc(=O)[nH]2)nc2ccccc12	-70	2	9543	0	5	0	nt	nt	nt
CSc1ccc(CN(C)CC(=O)NCCc2ccccc2)cc1	-3	2	3529	3	40*	0	-1	-2	-4
Cc1cccc(C)c1NS(=O)(=O)c1cc2c3c(c1)CC(=O)N3CCC2	2	0	5475	-3	8	0	nt	nt	nt
NC(=O)Cn1nc(-c2ccccc2)nc1-c1ccccc1	0	-2	4464	31*	?	0	-2	-6	4
Cc1ccc(OCCNC(=O)c2ccccc2O)cc1	9	-1	4460	12	36*	12	-1	-11	-3
O=C(c1ccccc1)N1CCCC(C(=O)N2CCN(c3ccccc3)CC2)C1 (stereo unspecified)	-7	-7	3990	34*	?	0	0	-3	-3
CCn1c(SCC(=O)c2c[nH]c3ccccc23)nc2cc(S(=O)(=O)N3CCOCC3)ccc21	-28	49*	5805	18	-16	1	15	-11	10
O=C(CN1CCOCC1)Nc1ccc(Cl)cn1	10	1	?	32*	22	1	1	-1	2
O=C(O)CS(=O)(=O)CC(=O)NCc1cccc(C(F)(F)F)c1	-4	4	2638	2	50*	1	0	-6	-2
Nc1ccc(-c2nnn(CC(=O)N3CCCCC3)n2)cc1	4	1	3071	46*	?	-2	-1	-2	-4
Cc1ccc(CN2CC34C=CC(O3)C(C(=O)NCc3ccc5c(c3)OCO5)C4C2=O)cc1 (stereo unspecified)	5	0	9906	-3	8	?	nt	nt	nt
CCn1c(CCNC(=O)c2ccc(OC)c(OC)c2)nc2ccccc21	-2	2	4085	1	40*	-1	2	3	0
CCOC(=O)c1sc(-c2cccc(C(F)(F)F)c2)nc1O	-10	0	4233	-1	-9	0	nt	nt	nt
